# Reference: PubChem BioAssay (NCATS)
# Inconclusive results are not listed. Where a call stands in place of a potency, no number is given. The source made the active and inactive calls. Calls follow the shape of the dose curve; as a rule, active = well fitted cell-killing curve with a large enough effect; inconclusive = small, poorly fitted or top-dose-only effect, or effect the other way; inactive = flat fitted curve, though single readings scatter.
# Tested on: CAOV3
# Test: Primary qHTS to identify gynecologic anti-cancer compounds using libraries of approved drugs and bioactive compounds (AID 1345084); also: nearly all actives have a fitted effect of over 55% in size
# Details: Gynecologic cancer cell panel viability, ATPlite luminescence, 48 h; series mostly up to 57.5 µM
# Text: National Center for Advancing Translational Sciences [NCATS] Assay Overview: Chemotherapeutic drug responses vary from cancer to cancer and from patient to patient. These variations could be caused by a number of factors including patient genomic background, tumor mutations, tumor heterogeneity, and aspects of drug treatment. Chemotherapeutic drug resistance is also a common issue and can lead to ineffective treatment and patient death. Here we have profiled the cell killing effects of thousands of compounds to characterize the responses in three gynecological cancers, identify cancer-selective compounds, and understand the diversity of responses to these compounds from pan-cancer suppressors to single cell line selective compounds. In this assay, we screened a 7,914 compound drug library that included approved drug and bioactive compounds in six ovarian, three cervical, and […] placental cancer cell lines using the ATPlite assay for cell viability. […] The cervical cancer cell lines included HeLa, Ca Ski, and C-33 A. The placental cancer cell lines included JEG-3. HEK 293T cells were used as the control cell line to determine the selectivity index. ATPlite is a luminescence based assay reliant on the conversion of a luciferase substrate to light in the presence of ATP. As a cytotoxic compound will suppress growth and decrease the number of cells, the concentration of ATP will decrease, and less light signal will be detected in the well.
# Assay Protocol Summary: 1,000 cells in 4 uL of media were dispensed into white, solid bottom 1536-well plates using a Multidrop Combi (Thermo Scientific). The Assay plates were incubated for 16 hours at 37 C with 5% CO2 in assay plates, followed by the addition of 23 nL of DMSO or drug dissolved in DMSO. Each compound was assayed in five concentrations (0.092, 0.46, 2.3, 11.5, and 57.5 uM), using the automated Wako 1536 Pin Tool workstation and incubated at 37 C with 5% CO2 48 hours. 4 uL of ATPlite, the ATP monitoring reagent, was then added to the each well of the assay plates using the Multidrop Combi reagent dispenser followed by incubation for 15 minutes at room temperature. The resulting luminescence was measured using the ViewLux plate reader.
# Potency is read from the fitted curve at half-maximal effect.
row,SMILES,Potency
1,COc1cc2c(c(OC)c1OC)-c1ccc(OC)c(=O)cc1[C@@H](NC(C)=O)CC2,inactive
2,CC(COc1ccccc1)N(CCCl)Cc1ccccc1 (stereo not given),inactive
3,CCC1(c2ccccc2)C(=O)NCNC1=O,inactive
4,Nc1c2c(nc3ccccc13)CCCC2,inactive
5,NS(=O)(=O)c1cc2c(cc1Cl)NCNS2(=O)=O,inactive
6,NC(=O)NO,inactive
7,CC1(C)O[C@H]2CC(=O)OC[C@]23[C@H]2CC[C@@]4(C)[C@H](c5ccoc5)OC(=O)[C@H]5O[C@]54[C@]2(C)C(=O)C[C@@H]13,inactive
8,CC(C)C(=O)Nc1ccc([N+](=O)[O-])c(C(F)(F)F)c1,inactive
9,C[C@H]1c2cccc(O)c2C(O)=C2C(=O)[C@]3(O)C(O)=C(C(N)=O)C(=O)[C@@H](N(C)C)[C@@H]3[C@@H](O)[C@@H]21,inactive
10,Cn1cnc2c1c(=O)[nH]c(=O)n2C,inactive
11,COc1ccc2[nH]cc(CCNC(C)=O)c2c1,inactive
12,CC(C(=O)O)c1cccc(C(=O)c2ccccc2)c1 (stereo not given),inactive
13,CN(Cc1cnc2nc(N)nc(N)c2n1)c1ccc(C(=O)N[C@@H](CCC(=O)O)C(=O)O)cc1,inactive
14,COc1ccccc1N1CCN(CC(O)COc2cccc3ccccc23)CC1 (stereo not given),12.6 µM (active)
15,CN(C)CCOC(c1ccccc1)c1ccccc1,inactive
16,NC12CC3CC(CC(C3)C1)C2,inactive
17,CCC1(C)CC(=O)NC1=O (stereo not given),inactive
18,CC1(CN2CCC(n3c(=O)[nH]c4ccccc43)CC2)OCc2ccccc2-n2cccc21 (stereo not given),inactive
19,CC(C)NCC(O)c1ccc(O)c(O)c1 (stereo not given),inactive
20,Cc1cn([C@H]2C[C@H](N=[N+]=[N-])[C@@H](CO)O2)c(=O)[nH]c1=O,inactive

row,SMILES,Potency
1,O=C1c2c(O)ccc(O)c2C(=O)c2c(NCCNCCO)ccc(NCCNCCO)c21,3.16 µM (active)
2,O=c1c(O)c(-c2ccc(O)c(O)c2)oc2cc(O)cc(O)c12,inactive
3,COC(=O)Nc1nc2ccc(C(=O)c3cccs3)cc2[nH]1,inactive
4,COc1ccccc1OCCNCC(O)COc1cccc2[nH]c3ccccc3c12 (stereo not given),inactive
5,CCOC(=O)Nc1ccc(NCc2ccc(F)cc2)nc1N,inactive
6,Cc1ccc(C(=O)Nc2ccc(S(=O)(=O)O)c3cc(S(=O)(=O)O)cc(S(=O)(=O)O)c23)cc1NC(=O)c1cccc(NC(=O)Nc2cccc(C(=O)Nc3cc(C(=O)Nc4ccc(S(=O)(=O)O)c5cc(S(=O)(=O)O)cc(S(=O)(=O)O)c45)ccc3C)c2)c1,inactive
7,CC(C)(Oc1ccc(C2CC2(Cl)Cl)cc1)C(=O)O (stereo not given),inactive
8,Clc1ccc2nsnc2c1NC1=NCCN1,inactive
9,OCCN1CCN(CCCN2c3ccccc3Sc3ccc(C(F)(F)F)cc32)CC1,inactive
10,NCCCCCC(=O)O,inactive
11,CC[C@@]1(O)C(=O)OCc2c1cc1n(c2=O)Cc2cc3c(CN(C)C)c(O)ccc3nc2-1,3.16 µM (active)
12,CN1CCN(CCCN2c3ccccc3Sc3ccc(Cl)cc32)CC1,inactive
13,CN1CCC(=C2c3ccccc3C=Cc3ccccc32)CC1,inactive
14,COc1cc2nc(N3CCN(C(=O)C4COc5ccccc5O4)CC3)nc(N)c2cc1OC (stereo not given),inactive
15,COc1ccc(CCN(C)CCCC(C#N)(c2ccc(OC)c(OC)c2)C(C)C)cc1OC (stereo not given),inactive
16,CN(C)c1nc(N(C)C)nc(N(C)C)n1,inactive
17,NCCc1cnc[nH]1,inactive
18,O=C(C1CCCCC1)N1CC(=O)N2CCc3ccccc3C2C1 (stereo not given),inactive
19,COc1cc2nc(N(C)CCCNC(=O)C3CCCO3)nc(N)c2cc1OC (stereo not given),inactive
20,Nc1nc2c(ncn2COC(CO)CO)c(=O)[nH]1,inactive
